MazF activator: activators of E. coli MazEF toxin-antitoxin RNase | actives 0.32% (n = 350,000) | P0AE70 | FAM/BHQ RNA-DNA oligo cleavage fluorescence, 5 h | activation, % at 20 µM | AID 504720; in the data active = activation above about 50%
Target sequence (P0AE70 whole entry, looked up): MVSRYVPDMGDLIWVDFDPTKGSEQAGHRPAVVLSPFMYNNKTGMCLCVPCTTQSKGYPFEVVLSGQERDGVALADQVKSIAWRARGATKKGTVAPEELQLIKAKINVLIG
Bead autofluor: flagged as autofluorescent in microsphere protease counterscreen; compound autofluorescence counterscreen, microsphere flow cytometry; stronger effect = higher value; fluorescence intensity (test concentration not listed); actives 3.1% (n = 360,000); in the data active = fluorescence intensity above about 16000; inconclusive = no clear call, values can overlap the other calls
BoNT-A LC inh2: blocks Botulinum neurotoxin A light chain protease. multiplex microsphere protease substrate cleavage, flow cytometry. inhibition, % at 10 µM. actives 0.17% (n = 360,000). AID 588499; note: plate controls were buffer without enzyme for full effect and enzyme alone for no effect
BoNT F protease: blocks Botulinum neurotoxin F light chain protease. Multiplex microsphere protease cleavage assay, flow cytometry. inhibition, % at 10 µM. actives 0.22% (n = 360,000); in the data active = inhibition above about 35%, passing the limit was not always enough; inconclusive = no clear call, values can overlap the other calls; note: plate controls were buffer without enzyme for full effect and enzyme alone for no effect
Anthrax LF prot: inhibitors of Bacillus anthracis lethal factor protease; P15917; multiplex microsphere protease cleavage assay, LF; inhibition, % at 10 µM; actives 0.12% (n = 360,000); note: plate controls were buffer without enzyme for full effect and enzyme alone for no effect
* = called active by the depositor; ? = inconclusive; · = no result given. This is a sample that favours compounds with a hit; in the whole collection about 3.7% have one here. Cut-off read from the data, not from the text of the source, unless noted: active = inhibition above about 30%; inconclusive = no clear call, values can overlap the other calls; inactive = below that.

SMILES	MazF activator	Bead autofluor	BoNT-A LC inh2	BoNT F protease	Anthrax LF prot
CCOc1ccc(NC(=O)COc2ccc(-n3cnnn3)cc2)cc1	1	5638	?	?	?
O=C(Nn1c(O)c(C=C2N=c3ccccc3=N2)sc1=S)c1cccc(Cl)c1	-9	5573	55*	55*	56*
CC[n+]1c(/C=C/N(C)c2ccccc2)n(-c2ccccc2)c2ccc(-c3nc4ccccc4s3)cc21	68*	6076	18	17	8
O=[N+]([O-])c1nn(-c2ccccc2)[n+]([O-])c1N1CCN(c2ccccc2F)CC1	144*	1985	0	-4	-2
CCN(C(=O)COc1cc(=O)n(CC)c2ccccc12)c1cccc(Cl)c1	-7	20694*	-1	-2	-2
CCOC(=O)c1c(NC(=O)Nc2cccc(Cl)c2)sc(C)c1C	8	23460*	-2	-4	-5
CCc1ccc(-c2c(C)sc(NC(C)=O)c2C(N)=O)cc1	-3	22107*	-8	-10	0
CCOCCN(C(=O)c1ccccc1Cl)c1ccccc1	5	6247	-1	2	-8
Cc1ccc(OCc2cc(C(=O)N3CCN(c4ccccc4)CC3)no2)cc1C	2	6415	-2	-4	-2
Cc1csc(NC(=O)CCCSc2nc3ccccc3s2)n1	0	21652*	1	2	-3
NC(=O)CNC1CC(=O)N(CCc2ccccc2)C1=O (stereo not given)	6	23483*	0	0	-2
O=C(CSc1nc2ccc([N+](=O)[O-])cc2[nH]1)NCCc1ccccc1	2	20820*	6	3	-2
CC(C)(C)n1ncc2c(=O)n(CC(=O)N3CCc4ccccc43)cnc21	-5	3262	0	-6	2
CCCC(=O)c1cc(F)c(N2CCN(C(=O)OCC)CC2)cc1C	3	8786	0	-10	0
Cn1c(SCc2cccc(F)c2)nnc1-c1ccccn1	4	16789*	0	1	-2
COc1ccc(-c2cc(C(=O)Nc3c(C)nn(Cc4ccccc4)c3C)no2)cc1	-9	24465*	-2	-6	-2
O=C(CCN1CCCCC1)c1ccccc1	5	16441*	?	1	1
O=C(Cc1ccc(Cl)cc1)N1CCN(c2ccccc2)CC1	4	3065	1	-19	1
CCOC(=O)CNc1nc(C(C)(C)C)nc2c1nnn2Cc1ccccc1Cl	0	23473*	-1	-2	-2
COc1ccc(S(=O)(=O)Cc2ccc(C(=O)NCCCN(C)c3ccccc3)o2)cc1	-1	22186*	?	-4	-4
CCCCOC(=O)c1ccc(NC(=O)Nc2ccc(OC)c(OC)c2)cc1	1	3282	0	4	-7
C(=C\c1ccccc1)/CN1CCN(C(c2cccs2)c2nnnn2-c2ccc3c(c2)OCCO3)CC1 (stereo not given)	·	5500	0	-6	-2
CNC(=O)c1ccc(NC(=O)CCNC(=O)Nc2ccccc2)cc1	1	6521	-3	0	3
C#CCOc1ccc(/C=C2/C(=O)N(c3cccc(C(=O)O)c3)N=C2C)cc1OC	9	3037	0	35*	2
COC(=O)c1cc(NC(=O)c2ccc(OC)cc2)c(=O)oc1C	-1	4881	-1	-4	0
SMILES	MazF activator	Bead autofluor	BoNT-A LC inh2	BoNT F protease	Anthrax LF prot
CCCCNCc1cc(Br)c(OCC(=O)N2CCOCC2)c(OC)c1	-4	16518*	8	7	-8
COC(=O)Nc1ccc(S(=O)(=O)N2CCCc3ccccc32)cc1	-5	16570*	-1	-2	-1
COc1ccccc1/C=C/C(=O)N1CCN(S(=O)(=O)c2cc(C)ccc2C)CC1	-1	8255	0	2	-8
COc1cc(C(=O)N2CCCC(c3nc(-c4cccs4)no3)C2)cc(OC)c1OC (stereo not given)	-2	17019*	-5	-4	-9
NS(=O)(=O)c1ccc(CCNC(=O)c2ccc(OCC3CCCO3)cc2)cc1 (stereo not given)	0	4557	1	-7	1
O=C(Nc1ccc(OCc2ccccc2)cc1)Nc1ccccc1C(=O)NCCCN1CCOCC1	0	4298	-10	?	-12
Cc1cccn2c(=O)c(C=O)c(N3CCCCCC3)nc12	-6	19642*	1	1	-4
O=S1(=O)CC(N2CCCC2)CN1Cc1ccccc1 (stereo not given)	·	5954	0	2	-2
C[C@@H](NC(=O)[C@@H]1CCCN1C(=O)[C@@H]1CCCN1C(=O)OC(C)(C)C)c1ccccc1	·	5900	0	-9	3
CC(=O)NC(=S)Nc1sc2c(c1C#N)CCCCC2	-4	2557	-1	-14	-1
CN(C)C(=S)Oc1ccccc1C1(C)OCCO1	2	3732	0	7	0
c1ccc(-n2ncc3c(NCc4ccccn4)ncnc32)cc1	-4	24065*	-1	-2	0
COc1ccccc1S(=O)(=O)N(C)C[C@H]1OCc2cnnn2CCCC(=O)N([C@@H](C)CO)C[C@H]1C	5	3828	0	-1	-3
CC(=O)Nc1ccc2c(c1)C(=O)c1ccc(Cl)cc1-2	-12	3665	0	6	-3
CCCCCC(=O)Nc1c(-c2ccc(OC)cc2)c(=O)c2ccccc2n1C	7	21066*	4	5	-4
Cc1ccc(CSc2ncn(-c3ccccc3)n2)cc1	8	24543*	?	-8	-5
CCc1ccc(NC(=S)N(CCC(C)C)C2CCN(C(C)=O)CC2)cc1	-3	3507	-2	0	-2
COc1ccc(NC(=O)CSc2nnc(Cc3cccs3)n2-c2ccc(C)cc2)cc1	1	23035*	?	1	-1
CCCc1cc(=O)[nH]c(SCC(=O)N2CCCc3ccccc32)n1	5	4519	-2	0	-2
O=C(Nc1ccc(Nc2ccccc2)cc1)c1ccc(Cl)c([N+](=O)[O-])c1	78*	3416	3	?	-3
COc1cc2cc(C(c3nnnn3C3CCCC3)N3CCCCC3)c(=O)[nH]c2cc1OC (stereo not given)	4	19432*	1	-1	2
N=c1c(S(=O)(=O)c2ccc(Cl)cc2)cc2c(=O)n3ccccc3nc2n1CCc1ccccc1	·	5658	3	-2	-1
Cc1sc2ncnc(SCC(=O)c3cccs3)c2c1C	8	16770*	-2	-5	-2
CCOC(=O)c1c(C)[nH]c(C)c1S(=O)(=O)NC1CCN(C(=O)OCC)CC1	10	6354	-4	-4	-2
CC(=O)Nc1ccc(S(=O)(=O)NCCSCc2c(Cl)cccc2Cl)cc1	-8	21984*	-4	-7	-2
O=CNCCCc1nc2ccccc2n1Cc1ccccc1	-1	16906*	-1	1	-3
CS(=O)(=O)N1CCN(C(=O)Cc2cccs2)CC1	6	16441*	?	-2	-1
CC(=O)c1ccc(C(=O)N2CCCC(CO)(Cc3ccccc3C)C2)s1 (stereo not given)	5	5620	0	-4	3
